The values below come from PubChem BioAssay (EPA / NIEHS).

SMILES strings stand for the structures. Active and inactive are the calls of the source. Rule for the calls: active = hit-call score of the fitted dose curve at least 0.9, where 1 is the maximum; inactive = score below 0.9.

Experiment [1] in a line: ATG_CRE_CIS: Attagene CIS-FACTORIAL HepG2 Assay for human cAMP Responsive Element (CRE) binding protein 3 (AID 2282926). Particulars: HepG2 CRE cis-reporter, Attagene multiplexed mRNA; actives raise or lower the signal. An outline of the steps: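 Capillary electrophoresis of 6-FAM-labelled, HpaI-digested PCR products quantified reporter transcripts. These came from HepG2 transiently transfected with cis-element reporters and exposed to test chemicals for 24 hours, with DMSO defining baseline activity.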

Experiment [2] concerns the target Aryl hydrocarbon receptor (Homo sapiens) (UniProt P35869). Description: ATG_Ahr_CIS: Attagene CIS-FACTORIAL HepG2 Assay for human Aryl Hydrocarbon Receptor (Ahr) (AID 2282930). Particulars: HepG2 AhR cis-factorial reporter transcription; actives raise or lower the signal. An outline of the steps:
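Values derive from bidirectional fitting against DMSO negative control. Underlying signal: cis-element reporter mRNA in transiently transfected HepG2, harvested 24 h post-dose and measured by RT-PCR plus capillary electrophoresis.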

Experiment [3] in a line: ATG_AP_1_CIS: Attagene CIS-FACTORIAL HepG2 Assay for human Activator Protein 1 (AP-1) (AID 2282931). The conditions noted are these: HepG2 Attagene cis-factorial AP-1 reporter mRNA; actives raise or lower the signal. Put shortly: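 Fluorescence of labelled PCR fragments separated by capillary electrophoresis gives reporter mRNA levels. HepG2 with transfected cis-regulated reporter units, 24 h exposure; DMSO serves as baseline for bidirectional curve fits.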

A short description of experiment [4]: ATG_BRE_CIS: Attagene CIS-FACTORIAL HepG2 Assay for human Bone Morphogenetic Protein (BMP) Response Element (BRE) (AID 2282933). The conditions noted are these: HepG2 BMP response element reporter, Attagene transcription factor profiling; actives raise or lower the signal. Put shortly:
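Endogenous transcription factor activity at a BMP response element was monitored in transfected HepG2 cells 24 h after dosing. Fluorescent RT-PCR products were resolved by capillary electrophoresis, and activity was fitted in both directions versus DMSO.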

The nature of experiment [5]: ATG_M_19_CIS: Attagene CIS-FACTORIAL HepG2 Assay for M19 Transcription Factor (Internal Marker) (AID 2282939). The conditions noted are these: HepG2 Attagene CIS-FACTORIAL M19 internal marker reporter; actives raise or lower the signal. Put shortly: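 Background-control endpoint from a multiplexed HepG2 reporter panel. Cells carrying cis-regulated reporter constructs are treated 24 h, then reporter transcripts are amplified, fluorescently labelled and sized by capillary electrophoresis. DMSO defines baseline.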

Experiment [6] in a line: ATG_M_06_CIS: Attagene CIS-FACTORIAL HepG2 Assay for M06 Transcription Factor (Internal Marker) (AID 2282950). Particulars: HepG2 Attagene CIS-FACTORIAL M06 internal marker reporter; actives raise or lower the signal. Put shortly:
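Steps: transfect HepG2 with multiplexed cis-element reporter constructs; dose chemical 24 h; extract RNA with DNase treatment; reverse-transcribe, PCR-amplify, 6-FAM label, HpaI digest; separate fragments by capillary electrophoresis. Activity fitted both directions versus DMSO.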

Experiment [7] addresses Hypoxia-inducible factor 1-alpha (Homo sapiens) (UniProt Q16665). The experiment is described as follows: ATG_HIF1a_CIS: Attagene CIS-FACTORIAL HepG2 Assay for human Hypoxia Inducible Factor 1 (HIF1A) (AID 2282951). Particulars: HepG2 Attagene cis-factorial HIF1a reporter transcription; actives raise or lower the signal. An outline of the steps:
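HepG2, transient cis-reporter library, 24 h dosing. RNA → RT (oligo dT) → PCR → 6-FAM primer extension → HpaI → CE. Bidirectional curve fit vs DMSO.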

For experiment [8], the target named is Hepatocyte nuclear factor 6 (Homo sapiens) (UniProt Q9UBC0). The experiment is described as follows: ATG_HNF6_CIS: Attagene CIS-FACTORIAL HepG2 Assay for human Hepatocyte Nuclear Factor 6 (HNF6) (AID 2282952). The conditions noted are these: HepG2 Attagene cis-factorial HNF6 reporter transcription; actives raise or lower the signal. An outline of the steps:
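Activity values derive from bidirectional fitting against DMSO of reporter mRNA levels, measured by capillary electrophoresis of labelled RT-PCR products from HepG2 cells exposed 24 h.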

In experiment [9] the target is Heat shock factor protein 1 (Homo sapiens) (UniProt Q00613). The experiment is described as follows: ATG_HSE_CIS: Attagene CIS-FACTORIAL HepG2 Assay for human Heat Shock Transcription Factor 1 (HSE) (AID 2282953). Particulars: HepG2 HSE cis-reporter, Attagene RNA transcription; actives raise or lower the signal. An outline of the steps:
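Cells were transfected with cis-element-driven reporter constructs, dosed for 24 h, then total RNA was reverse-transcribed and reporter cDNA amplified, FAM-labelled and digested with HpaI. Fragments were resolved by capillary electrophoresis; gain or loss was fitted against DMSO.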

A short description of experiment [10]: ATG_TA_CIS: Attagene CIS-FACTORIAL HepG2 Assay for human TA Basal Promoter (AID 2282964). Particulars: HepG2 Attagene CIS-factorial TA basal promoter reporter; actives raise or lower the signal. Put shortly:
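Steps: transfect HepG2 with MRTUs; dose 24 h; isolate RNA, DNase-treat, reverse-transcribe; PCR and FAM-label reporter cDNA; digest with HpaI 2h at 37 C; run capillary electrophoresis. Activity fitted both directions against DMSO.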

Experiment [11] is described as follows: ATG_VDRE_CIS: Attagene CIS-FACTORIAL HepG2 Assay for human Vitamin D Receptor Element (VDRE) (AID 2282968). Particulars: HepG2 VDRE cis-reporter transcription, actives raise or lower the signal. An outline of the steps:
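Steps: transfect HepG2 with multiple reporter transcription units; dose chemicals 24 h; isolate RNA; RT-PCR; label with 6-FAM primer extension; HpaI digest; capillary electrophoresis. Curves fitted both directions against DMSO.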

Experiment [12] deals with X-box-binding protein 1 (Homo sapiens) (UniProt P17861). The experiment is described as follows: ATG_Xbp1_CIS: Attagene CIS-FACTORIAL HepG2 Assay for human X-box Binding Protein 1 (XBP1) (AID 2282972). Particulars: HepG2 XBP1 cis-element reporter, Attagene multiplex; actives raise or lower the signal. Put shortly:
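Changes in reporter transcript abundance, read by RT-PCR and capillary electrophoresis, reflect endogenous transcription factor activity. Transfected HepG2 cells received compound for 24 hours; DMSO defined baseline for bidirectional analysis.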

For experiment [13], the target named is Nuclear respiratory factor 1 (Homo sapiens) (UniProt Q16656). Description: ATG_NRF1_CIS: Attagene CIS-FACTORIAL HepG2 Assay for human Nuclear Respiratory Factor 1 (NRF1) Orphan Gene (AID 2282987). Particulars: HepG2 NRF1 cis-element reporter, Attagene multiplex; actives raise or lower the signal. Put shortly:
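Human hepatoma HepG2 cells carrying transfected promoter-regulated reporter units were incubated with test chemicals for 24 h. Reporter transcripts were measured by RT-PCR plus capillary electrophoresis, and endpoints derived by bidirectional fitting with DMSO as baseline.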

Experiment [14] addresses Myc proto-oncogene protein (Homo sapiens) (UniProt P01106). Description: ATG_Myc_CIS: Attagene CIS-FACTORIAL HepG2 Assay for human Myelocytomatosis (Myc) Proto-Oncogene Transcription Factor (AID 2282990). The conditions noted are these: HepG2, Attagene cis-reporter transcription factor activity; actives raise or lower the signal. Put shortly: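 Multiplexed cis-reporter transcription in HepG2 cells after 24 h chemical treatment. Reporter mRNA measured by RT-PCR and capillary electrophoresis fluorescence; activity fitted bidirectionally against DMSO control.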

The nature of experiment [15]: ATG_NRF2_ARE_CIS: Attagene CIS-FACTORIAL HepG2 Assay for human Nuclear Factor Erythroid 2 Related Factor 2 (NFR2) response to Antioxidant Response Elements (ARE) (AID 2282992). The conditions noted are these: HepG2 Attagene ARE/NRF2 reporter, transcription factor activity; actives raise or lower the signal. An outline of the steps:
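Using transiently transfected HepG2 cells exposed for 24 h, reporter mRNA levels were determined by RT-PCR with fluorescent primer extension and capillary electrophoresis, analysed for gain or loss of signal against DMSO.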

A short description of experiment [16]: ATG_Oct_MLP_CIS: Attagene CIS-FACTORIAL HepG2 Assay for human Octamer-Binding Transcription Factor (Oct) (AID 2282993). Particulars: HepG2 Attagene cis-factorial Oct reporter, mRNA; actives raise or lower the signal. An outline of the steps: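 Multiplexed cis-reporter assay in human liver HepG2 cells, 24 h incubation. Reporter RNA amplified and labelled, then resolved by capillary electrophoresis; DMSO serves as negative control and baseline.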

Experiment [17] addresses Cellular tumor antigen p53 (Homo sapiens) (UniProt P04637). Description: ATG_p53_CIS: Attagene CIS-FACTORIAL HepG2 Assay for human p53 Transcription Factor (AID 2282994). The conditions noted are these: HepG2 p53 cis-element reporter, Attagene mRNA; actives raise or lower the signal. Put shortly: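 In HepG2 cells, reporter transcription units under cis-regulatory promoters were transiently introduced. Following 24 h treatment, RNA was processed to labelled, digested cDNA fragments read by capillary electrophoresis; fitting was bidirectional versus DMSO.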

Experiment [18] deals with CCAAT/enhancer-binding protein beta (Homo sapiens) (UniProt P17676). Description: ATG_C_EBP_CIS: Attagene CIS-FACTORIAL HepG2 Assay for human CCAAT/Enhancer Binding Protein (C/EBP) beta (AID 2282927). Particulars: HepG2 Attagene cis-factorial transcription factor reporter; actives raise or lower the signal. An outline of the steps: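 Following a 24 h incubation with test chemical, transfected HepG2 cells yielded RNA whose reporter transcripts were quantified by RT-PCR and fluorescent capillary electrophoresis, with DMSO serving as baseline for bidirectional fitting.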

A short description of experiment [19]: ATG_E_Box_CIS: Attagene CIS-FACTORIAL HepG2 Assay for human Enhancer Box (E-box) (AID 2282936). The conditions noted are these: HepG2 E-box cis-reporter transcription, actives raise or lower the signal. Put shortly: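 Endogenous transcription factor activity was sensed in human HepG2 liver cells through transfected cis-promoter reporter units. After 24 h of dosing, total RNA was reverse-transcribed and reporter cDNA resolved by capillary electrophoresis.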

Experiment [20] is described as follows: ATG_GLI_CIS: Attagene CIS-FACTORIAL HepG2 Assay for human Zinc Finger Protein GLI1 (AID 2282945). The conditions noted are these: HepG2, Attagene cis-factorial reporter mRNA, GLI element; actives raise or lower the signal. Put shortly:
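HepG2 cells transiently transfected with cis-promoter multiplexed reporter units report endogenous transcription factor activity. After 24 h chemical exposure, reporter mRNA was quantified by RT-PCR, 6-FAM labelling, HpaI digestion and capillary electrophoresis, with bidirectional fitting against DMSO.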

Chain of Hypoxia-inducible factor 1-alpha (Homo sapiens) (Q16665 whole entry, looked up): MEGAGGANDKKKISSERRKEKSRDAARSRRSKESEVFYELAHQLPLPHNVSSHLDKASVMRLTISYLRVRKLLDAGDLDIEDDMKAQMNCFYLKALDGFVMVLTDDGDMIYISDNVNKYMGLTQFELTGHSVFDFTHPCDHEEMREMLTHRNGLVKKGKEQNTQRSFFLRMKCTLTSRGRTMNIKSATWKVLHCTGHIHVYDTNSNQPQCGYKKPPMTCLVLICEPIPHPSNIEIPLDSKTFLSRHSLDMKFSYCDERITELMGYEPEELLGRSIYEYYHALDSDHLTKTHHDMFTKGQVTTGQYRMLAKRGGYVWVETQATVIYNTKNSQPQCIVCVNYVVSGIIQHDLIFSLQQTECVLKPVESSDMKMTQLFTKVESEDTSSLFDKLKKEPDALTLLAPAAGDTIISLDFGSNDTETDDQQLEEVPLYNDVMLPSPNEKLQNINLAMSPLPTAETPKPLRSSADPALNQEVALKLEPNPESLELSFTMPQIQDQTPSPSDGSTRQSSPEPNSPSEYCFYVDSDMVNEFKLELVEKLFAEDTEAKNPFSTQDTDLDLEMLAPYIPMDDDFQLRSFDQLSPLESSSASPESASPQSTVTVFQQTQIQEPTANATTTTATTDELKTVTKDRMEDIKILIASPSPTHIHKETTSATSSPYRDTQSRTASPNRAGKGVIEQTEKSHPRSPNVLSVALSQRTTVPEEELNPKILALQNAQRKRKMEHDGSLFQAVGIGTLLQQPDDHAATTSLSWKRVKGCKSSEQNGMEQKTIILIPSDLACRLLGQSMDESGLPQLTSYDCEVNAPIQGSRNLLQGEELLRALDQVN
Chain of Aryl hydrocarbon receptor (Homo sapiens) (P35869 whole entry, looked up): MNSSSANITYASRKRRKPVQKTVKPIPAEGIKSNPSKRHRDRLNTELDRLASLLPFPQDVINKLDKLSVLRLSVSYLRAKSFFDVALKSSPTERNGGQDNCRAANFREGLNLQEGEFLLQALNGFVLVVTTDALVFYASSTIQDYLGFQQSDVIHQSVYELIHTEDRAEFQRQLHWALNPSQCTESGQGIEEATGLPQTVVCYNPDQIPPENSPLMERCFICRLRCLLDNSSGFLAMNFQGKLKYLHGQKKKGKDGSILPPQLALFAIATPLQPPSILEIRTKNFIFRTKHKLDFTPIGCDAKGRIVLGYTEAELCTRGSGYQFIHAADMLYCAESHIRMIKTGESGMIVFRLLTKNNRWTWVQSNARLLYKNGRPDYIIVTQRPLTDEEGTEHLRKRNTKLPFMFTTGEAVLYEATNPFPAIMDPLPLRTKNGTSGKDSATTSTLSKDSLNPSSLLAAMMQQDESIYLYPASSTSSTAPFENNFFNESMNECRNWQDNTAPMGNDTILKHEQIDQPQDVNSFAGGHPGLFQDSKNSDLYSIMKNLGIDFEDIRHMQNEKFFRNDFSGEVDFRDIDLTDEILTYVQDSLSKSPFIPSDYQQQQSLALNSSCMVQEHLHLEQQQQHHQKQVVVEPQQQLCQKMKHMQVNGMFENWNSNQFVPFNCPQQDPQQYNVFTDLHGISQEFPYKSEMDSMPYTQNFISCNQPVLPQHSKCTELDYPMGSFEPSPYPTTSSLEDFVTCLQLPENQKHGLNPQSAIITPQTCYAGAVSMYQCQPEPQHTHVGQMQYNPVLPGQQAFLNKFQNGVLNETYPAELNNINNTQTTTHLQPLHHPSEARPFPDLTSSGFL
Chain of Heat shock factor protein 1 (Homo sapiens) (Q00613 whole entry, looked up, the tested form may be a part): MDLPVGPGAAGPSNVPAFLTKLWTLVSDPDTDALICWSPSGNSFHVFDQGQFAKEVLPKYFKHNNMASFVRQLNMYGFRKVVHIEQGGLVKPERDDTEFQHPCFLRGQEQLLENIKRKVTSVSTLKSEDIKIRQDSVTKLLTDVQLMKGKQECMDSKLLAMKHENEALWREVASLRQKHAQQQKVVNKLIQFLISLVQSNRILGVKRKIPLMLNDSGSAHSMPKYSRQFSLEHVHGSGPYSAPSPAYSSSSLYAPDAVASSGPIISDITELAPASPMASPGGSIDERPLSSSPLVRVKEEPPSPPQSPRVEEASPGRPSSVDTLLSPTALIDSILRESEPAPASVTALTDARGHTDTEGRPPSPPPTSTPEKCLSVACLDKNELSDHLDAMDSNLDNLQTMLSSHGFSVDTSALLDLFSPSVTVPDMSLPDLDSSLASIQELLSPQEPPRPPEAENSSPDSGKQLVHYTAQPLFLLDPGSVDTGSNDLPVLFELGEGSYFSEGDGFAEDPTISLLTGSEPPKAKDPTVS
Chain of Nuclear respiratory factor 1 (Homo sapiens) (Q16656 whole entry, looked up): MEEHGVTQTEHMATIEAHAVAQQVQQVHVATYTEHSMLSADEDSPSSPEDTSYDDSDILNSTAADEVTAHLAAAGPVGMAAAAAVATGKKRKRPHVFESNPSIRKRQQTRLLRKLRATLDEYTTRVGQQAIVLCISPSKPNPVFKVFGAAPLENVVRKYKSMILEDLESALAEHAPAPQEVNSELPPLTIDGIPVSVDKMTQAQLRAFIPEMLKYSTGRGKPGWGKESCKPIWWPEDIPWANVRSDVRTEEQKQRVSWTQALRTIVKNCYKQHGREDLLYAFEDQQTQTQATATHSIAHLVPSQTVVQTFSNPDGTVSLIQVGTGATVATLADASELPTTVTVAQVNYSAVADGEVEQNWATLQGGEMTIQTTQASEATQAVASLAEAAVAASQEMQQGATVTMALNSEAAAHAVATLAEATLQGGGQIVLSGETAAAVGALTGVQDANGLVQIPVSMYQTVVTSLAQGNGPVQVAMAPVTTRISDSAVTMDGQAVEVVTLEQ
Chain of Cellular tumor antigen p53 (Homo sapiens) (P04637 whole entry, looked up, the tested form may be a part): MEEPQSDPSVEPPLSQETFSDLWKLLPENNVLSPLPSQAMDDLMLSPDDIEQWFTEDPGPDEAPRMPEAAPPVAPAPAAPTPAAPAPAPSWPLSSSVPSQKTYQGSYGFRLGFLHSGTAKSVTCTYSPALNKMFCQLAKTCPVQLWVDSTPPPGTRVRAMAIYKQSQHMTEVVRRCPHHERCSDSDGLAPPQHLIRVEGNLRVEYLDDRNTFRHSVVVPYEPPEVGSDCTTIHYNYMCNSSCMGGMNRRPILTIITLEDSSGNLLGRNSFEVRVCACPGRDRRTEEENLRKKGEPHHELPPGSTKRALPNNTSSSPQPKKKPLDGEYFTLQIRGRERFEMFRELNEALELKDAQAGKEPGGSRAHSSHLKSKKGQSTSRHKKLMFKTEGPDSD
Chain of CCAAT/enhancer-binding protein beta (Homo sapiens) (P17676 whole entry, looked up): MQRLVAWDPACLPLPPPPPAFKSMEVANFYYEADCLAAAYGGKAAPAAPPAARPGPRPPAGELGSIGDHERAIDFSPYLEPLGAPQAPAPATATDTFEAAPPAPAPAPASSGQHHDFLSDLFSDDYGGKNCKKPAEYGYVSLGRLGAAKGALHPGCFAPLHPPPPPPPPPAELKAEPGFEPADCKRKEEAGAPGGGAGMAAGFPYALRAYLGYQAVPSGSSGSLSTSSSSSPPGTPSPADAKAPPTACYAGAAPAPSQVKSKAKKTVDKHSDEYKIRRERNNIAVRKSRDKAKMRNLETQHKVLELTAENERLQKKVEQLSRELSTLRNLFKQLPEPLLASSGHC
Chain of X-box-binding protein 1 (Homo sapiens) (P17861 whole entry, looked up): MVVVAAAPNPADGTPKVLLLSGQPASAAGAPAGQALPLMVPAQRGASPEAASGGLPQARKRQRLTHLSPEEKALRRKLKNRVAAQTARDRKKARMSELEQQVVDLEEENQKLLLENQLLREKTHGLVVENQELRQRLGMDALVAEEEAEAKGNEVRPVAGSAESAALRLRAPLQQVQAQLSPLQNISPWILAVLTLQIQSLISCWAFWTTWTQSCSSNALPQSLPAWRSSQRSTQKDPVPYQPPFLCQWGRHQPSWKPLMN
Chain of Hepatocyte nuclear factor 6 (Homo sapiens) (Q9UBC0 whole entry, looked up): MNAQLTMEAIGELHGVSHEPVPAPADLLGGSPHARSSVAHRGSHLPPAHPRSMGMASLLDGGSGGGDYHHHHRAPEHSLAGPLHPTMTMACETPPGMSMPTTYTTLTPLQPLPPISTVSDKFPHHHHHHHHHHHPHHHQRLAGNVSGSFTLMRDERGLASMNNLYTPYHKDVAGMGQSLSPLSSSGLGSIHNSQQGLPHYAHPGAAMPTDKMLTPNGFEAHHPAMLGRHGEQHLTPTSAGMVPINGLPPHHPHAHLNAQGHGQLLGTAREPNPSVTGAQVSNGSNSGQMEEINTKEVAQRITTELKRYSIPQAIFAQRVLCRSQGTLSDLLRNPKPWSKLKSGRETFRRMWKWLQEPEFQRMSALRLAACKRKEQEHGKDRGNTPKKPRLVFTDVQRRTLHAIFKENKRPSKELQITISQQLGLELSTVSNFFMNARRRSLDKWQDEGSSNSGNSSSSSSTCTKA
Chain of Myc proto-oncogene protein (Homo sapiens) (P01106 whole entry, looked up): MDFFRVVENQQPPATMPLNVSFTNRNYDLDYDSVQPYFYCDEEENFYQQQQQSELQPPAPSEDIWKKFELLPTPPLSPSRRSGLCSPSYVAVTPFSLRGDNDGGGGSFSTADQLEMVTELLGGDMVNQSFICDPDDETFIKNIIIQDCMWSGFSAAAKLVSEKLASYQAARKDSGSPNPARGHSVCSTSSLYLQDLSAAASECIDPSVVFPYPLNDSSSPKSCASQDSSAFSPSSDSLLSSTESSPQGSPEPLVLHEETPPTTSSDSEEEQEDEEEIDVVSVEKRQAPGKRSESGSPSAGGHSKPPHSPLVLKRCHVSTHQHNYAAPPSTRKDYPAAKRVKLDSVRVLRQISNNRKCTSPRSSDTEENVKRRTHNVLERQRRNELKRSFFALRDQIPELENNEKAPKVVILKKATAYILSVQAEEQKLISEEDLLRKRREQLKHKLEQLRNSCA

Turning to `C=CCc1ccc(OC(=O)Cc2ccccc2)c(OC)c1`, the outcome in [1], in experiment [2], in experiment [3], in experiment [4], in [5] and in experiment [6] was inactive. Moreover, the call in experiment [7], in experiment [8], in experiment [9], in experiment [10], in [12] and in [13] was inactive. For the same molecule, the outcome in experiment [14], in experiment [16] and in experiment [17] was inactive. The results for the half-maximal activity concentration (AC50) in experiment [11] and in [15] were 27.5 µM (active) and 11 µM (active), respectively.
In the case of `[N-]=[N+]=CC(=O)OC[C@H](N)C(=O)O`, the call in [1], in [18], in experiment [4], in experiment [19], in [20] and in [6] was inactive. In addition, the molecule was called inactive in experiment [8], in experiment [10], in experiment [11], in [12], in [13] and in [14]. The result in experiment [15], in [16] and in [17] was inactive.
For the molecule `CC(C)(Cl)Cl`, the result in experiment [18], in [2], in experiment [3], in [4], in [19] and in [5] was inactive. Further, the molecule was called inactive in experiment [20], in [6], in [7], in experiment [8], in experiment [9] and in [10]. For the same molecule, the result in experiment [11], in [12], in experiment [13], in [14], in [15] and in [16] was inactive. For the same molecule, the molecule was classed as inactive in experiment [17].
Turning to `CC(O)CN(CC(C)O)CC(C)O` (stereo not given), the molecule was called inactive in experiment [1], in experiment [18], in [4], in [19], in experiment [5] and in experiment [20]. Also, the molecule was classed as inactive in experiment [6], in experiment [7], in experiment [8], in experiment [9], in experiment [10] and in experiment [12]. Also, the molecule was called inactive in experiment [13], in experiment [14], in experiment [15], in experiment [16] and in experiment [17].
In the case of `S=c1[nH]c2ccccc2[nH]1`, the molecule was classed as inactive in experiment [1], in [2], in experiment [3], in [4], in [20] and in [6]. Further, the outcome in [7], in experiment [8], in experiment [9], in experiment [10], in [12] and in experiment [13] was inactive. Besides, the molecule was classed as inactive in experiment [14], in [15], in experiment [16] and in [17].
As to `CCC(=O)c1ccc(Cl)cc1`, the call in experiment [1], in experiment [2], in experiment [3], in [19], in experiment [5] and in [20] was inactive. In addition, the molecule was classed as inactive in experiment [6], in [7], in experiment [8], in [9], in experiment [10] and in experiment [11]. Further, the outcome in [12], in experiment [13], in experiment [14], in experiment [15] and in experiment [16] was inactive.
With `CCCCOP(=O)(O)OCCCC`, the outcome in [1], in [18], in experiment [4], in experiment [19], in experiment [20] and in [6] was inactive. Further, the call in experiment [7], in experiment [8], in experiment [9], in experiment [10], in experiment [12] and in experiment [14] was inactive. The result in experiment [15] and in experiment [16] was inactive.

The term AC50 denotes the midpoint of the concentration-response curve, whichever way the signal moves.
